Molecules are shown by their SMILES. Activity calls are given as the source filed them. Entries that show only a call come without a potency. The call rests on the fitted dose curve; in most records, active means well fitted activation curve with a large enough effect in the repeat runs; inconclusive means weak or mixed curves; inactive means flat fitted curve, though single readings scatter.

Drawing on PubChem BioAssay (Tox21), this text covers Potency for 40 compounds.

A short description of this assay: A CellTox Green Cytotoxicity Assay to monitor cytotoxicity in HepG2 cells - 0 hour (AID 1224882). Further: nearly all actives have a fitted effect of over 35% in size. The conditions noted are these: CellTox Green fluorescence; series mostly up to 76.8 µM. The source says: National Center for Advancing Translational Sciences [NCATS]
NIH Chemical Genomics Center [NCGC]
U.S. Environmental Protection Agency [EPA]
National Institutes of Environmental Health Sciences [NIEHS]
National Toxicology Program [NTP]
Cell-based models are critical for drug discovery. Determining the natural cytotoxic effects resulting from test compounds is an essential research activity. A CellTox Green Cytotoxicity Assay to monitor cytotoxicity in real time of continues cell culture during 40 hours of the compound treatment was used to screen Tox21 10K library compounds in HepG2 cells. CellTox Green Cytotoxicity Assay is a nonlytic, homogeneous, biofluorescent method to measure cytotoxicity in cell culture after experimental manipulation. The assay system uses a proprietary asymmetric cyanine dye that is excluded from viable cells but preferentially stains the dead cell's DNA. […] Viable cells produce no appreciable increases in fluorescence. Therefore, the fluorescence signal produced by the binding interaction with dead cell DNA is proportional to cytotoxicity.
The mixture of HepG2 cell suspension and reagents were dispensed at 600cells/6 ul/well in 1536-well tissue culture treated black solid bottom plates using a Multidrop dispenser. After the assay plates were incubated at a 37 C/5% CO2 incubator for 5 hours, 23 nL of compounds dissolved in DMSO, positive and negative controls was transferred to the assay plate by a pintool work station. The plates were incubated at 37 C for 40 hours. The fluorescence intensity were measured at 0h, 8h, 16h, 24h, 32h and 40h time points using ViewLux plate reader during compound treatment.
On to `CC(=O)NC1CCSC1=O` (stereo not given), for which the Potency result is “inactive”.
In the case of `O=C(N[C@H](c1ccccc1)[C@@H]1CN2CCC1CC2)c1c(Cl)ccc(C(F)(F)F)c1Cl`, the Potency result was “inactive”.
Under `CC[C@H]1C[C@H]2[C@@H]3CCC4=CC(=O)CC[C@@H]4[C@H]3CC[C@]2(C)[C@H]1O` stands “inactive”.
With `Cn1sc(Cl)cc1=O`, the Potency result was “inactive”.
For `CC(=O)c1cc2c(cc1C)C(C)(C)C(C)CC2(C)C` (stereo not given) the value was “inactive”; for `CCCCN(N=O)C(=N)N[N+](=O)[O-]`, “inactive”; for `O=C1C(=O)c2cccc3cccc1c23`, “inactive”.
Under `C(=NC1CCCCC1)=NC1CCCCC1` stands “inactive”; under `O=S1OC[C@@H]2[C@H](CO1)[C@]1(Cl)C(Cl)=C(Cl)[C@@]2(Cl)C1(Cl)Cl` (stereo not given in full), “inactive”; under `C[C@@H]1CC[C@H]2[C@@H](C)C(=O)O[C@@H]3O[C@@]4(C)CC[C@@H]1[C@]32OO4`, “inactive”.
Turning to `COc1ccc(-c2ccccc2)cc1NNC(=O)OC(C)C`, the Potency entry was “inactive”.
Turning to `COC(N)=O`, the Potency entry was “inactive”.
Under `COC(C)(C)CCC[C@H](C)C/C=C/C(C)=C/C(=O)OC(C)C` stands “inactive”; under `ClC=C(Cl)Cl`, “inactive”; under `COC(=O)C(Cl)C(=O)OC`, “inactive”.
As for `Nc1ccc(N=Nc2ccc(-c3ccc(N=Nc4c(S(=O)(=O)O)cc5cc(S(=O)(=O)O)c(N=Nc6ccccc6)c(O)c5c4N)cc3)cc2)c(N)c1`, the Potency result is “inactive”.
For the compound `O=Cc1ccc2c(c1)OCO2`, the Potency result is “inactive”.
As to `C=CC(=O)OC`, the Potency result is “inactive”.
As to `CCC(Br)(CC)C(=O)NC(N)=O`, the Potency result is “inactive”.
On to `CCCCC(O)(Cn1cncn1)c1ccc(Cl)cc1Cl` (stereo not given), for which the Potency result was “inactive”.
For `C[C@H]1CNCCc2ccc(Cl)cc21` the value was “inactive”; for `OCCCBr`, “inactive”; for `CCCCCCCCCCOC(=O)c1ccccc1C(=O)OCCCCCCCCCC`, “inactive”.
Under `O=C(CBr)c1ccccc1` stands “inactive”; under `CCOP(=O)(OCC)Oc1ccc([N+](=O)[O-])cc1`, “inactive”; under `CCC(COC(=O)c1cc(OC)c(OC)c(OC)c1)(c1ccccc1)N(C)C` (stereo not given), “inactive”.
Under `CC(C)O.CC(C)O.OCCN(CCO)CCO.OCCN(CCO)CCO.[Ti]` stands “inactive”; under `COP(=O)(OC)O/C(=C/Cl)c1cc(Cl)c(Cl)cc1Cl`, “inactive”.
As for `C=CC(=O)OC(C)(C)C`, the Potency entry is “inactive”.
For `CCBr` the value was “inactive”; for `CC1(C)[C@H](C=C(Cl)Cl)[C@@H]1C(=O)O[C@@H](C#N)c1cccc(Oc2ccccc2)c1`, “inactive”; for `Nc1nc(=S)[nH][nH]1`, “inactive”.
For `C=CC(=O)NCNC(=O)C=C` the value was “inactive”; for `C=CCOC(C)=O`, “inactive”.
Regarding `NCCCNCCCN`, the Potency entry was “inactive”.
Under `CC(C)(Cl)[N+](=O)[O-]` stands “inactive”; under `Clc1cc(C(Cl)(Cl)Cl)cnc1Cl`, “inactive”.
In the case of `c1ccc(CN2CCNCC2)cc1`, the Potency entry was “inactive”.
For `O=[N+]([O-])c1cc(C(F)(F)F)cc([N+](=O)[O-])c1Cl` the value was “inactive”; for `Clc1cc(Cl)c(Cl)c(Cl)c1`, “inactive”.
